± gives the standard deviation.
The sequences below were run on MILI (PIWIL2) piRISC loaded with L1MC piRNA (26 nt) (assay: pre-steady-state target cleavage rate (min^-1); guide: L1MC piRNA 5'p-UAACUAAAUACUAUGCAAGCUGUAGG; MIWI and MILI are mouse PIWI proteins and EfPiwi is from a freshwater sponge; tags in brackets are library labels; higher = faster piRNA-guided slicing of the target). Conditions: auxiliary factor: 500 nM mouse GTSF1.
Method in brief: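 A burst-and-steady-state fit was used to obtain the pre-steady-state cleavage rate. The input data were sequencing reads of uncleaved targets, normalised to depth and to weakly complementary targets, from a […] transcribed, DNA-blocked target RNA library mixed with 1 nM active affinity-purified piRISC holding one synthetic guide, with or without 500 nM GTSF1 partner protein, in HEPES–potassium acetate buffer at 33 °C for 0–8 or 0–960 min. Three trials were pooled and k3 was capped at 0.0001 min^-1.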
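Further: 1 nM active piRISC with 0.1 nM target library at 33 °C single turnover.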

| Sequence | pre-steady-state target cleavage rate |
| --- | --- |
| UCCUGCUACACGUUGCAUAGUAUUUAGAAA | 0.0396 ± 0.013 |
| UCCUGGUACAGCUUGCAUUGUAUUUAGUAA | 0.112 ± 0.024 |
| UCCUGGAUGUCGUUGCAUAGUAUAUAGUAA | 0.0526 ± 0.018 |
| UCCUGGAUCAGCUUGCAUAGAAUUUAGUAA | 0.0373 ± 0.011 |
| UCCUGGAUGUCCUUGCUAAGUAUUUAGUUA | 0.00944 ± 0.0051 |
| UCCUGGAUGUCCUUGCUUAGUAUUUAGAUA | 0.0358 ± 0.0092 |
| UCCUCCUACAGCUUCCAUAGUAUUUUGUUA | 0.0182 ± 0.0077 |
| UCCUCCUACAGCUUGCAUUCUAUUUAGUUA | 0.0458 ± 0.0096 |
| UCCUCCUACUCGUUGCAUAGUAUUUACAAA | 0.0372 ± 0.012 |
| UCCUGCUACAGCUUGCAUAGUAAAUAGUUA | 0.17 ± 0.027 |
| UCCUGGAUGUCGUUGCAUAGUAUUUUCUUA | 0.00558 ± 0.0035 |
| UCCUGGAUGUCGUUGGAAAGUAUUUAGUUA | < 0.0001 |
| UCCUCCUACAGCUUCGUUAGUAUUUAGUAA | 0.186 ± 0.026 |
| UCCUGGAUGUCGUUGCAUAGUAUUUAGAUA | 0.0436 ± 0.017 |
| UCCUGGAACAGCUUGCAUUGUAUUUACAAA | 0.00788 ± 0.0043 |
| UCCUGCUACACGAUGCAUAGUAUUUAGAAA | 0.183 ± 0.042 |

| Sequence | pre-steady-state target cleavage rate |
| --- | --- |
| UCCUCCUAGUCCUUGCAUAGUAUUUUCAAA | 0.0344 ± 0.013 |
| UCCUGGAUGAGCUUGCAUAGUAUUUUGUAA | 0.0267 ± 0.011 |
| UCCUGGAUGUCGAUGCAUAGCAUUUAGUUA | 0.0232 ± 0.0085 |
| UCCUGGAUGUCGAAGCAUAGUAUAUAGUAA | 0.012 ± 0.0042 |
| UCCUGGAUGUCCUUGCAUAGUAUUUCGUUA | 0.0489 ± 0.017 |
| UCCUGGAUGUCGUUGCAUAGUAUUUUGUUA | 0.194 ± 0.044 |
| UCCUCCUAGUCCUUGCAUAGUAUUUACAAA | 0.0299 ± 0.0097 |
| UCCUGGAUGUCCUUGACAUAGUAUUUAGUUA | 0.0214 ± 0.0096 |
| UCCUGGAUGUGCUUGCAUAGUAUUUGUUA | 0.0295 ± 0.011 |
| UCCUGGUACAGCUUGCAUAGUUAAUAGAAA | 0.00845 ± 0.0048 |
| UCCUGGAUGUCGAAGCAUAGUAUUUAGAUA | 0.00991 ± 0.0044 |
| UCCUGCUACAGCUUGCAUAGUAUAAAGAAA | 0.0621 ± 0.021 |
| UCCUGGAUGUCGAAGCAUAUUAUUUAGUUA | 0.00703 ± 0.0037 |
| UCCUGGAUGUGCUACCAUAGUAUUUAGAAA | 0.00379 ± 0.0038 |
| UCCUGGAUCAGCUUGCAUAGUAAAAACAAA | 0.027 ± 0.0099 |
| UCCUCCUACAGCUUGCAUAUGUAUUUAGUUA | 0.0106 ± 0.0057 |

Same assay, conditions: auxiliary factor: none (no GTSF1)

| Sequence | pre-steady-state target cleavage rate |
| --- | --- |
| UCCUGGAUGUCGAACGCUAGUAUUUAGUUA | < 0.0001 |
| UCCUGGAACAGCUUGCAAUCAUAAAUCAAA [g14:g23:cont:t1A] | < 0.0001 |
| UCCUGGAUGUCGAACCAUAGUAUUUUCAAA [g6:g15:cont:t1A] | < 0.0001 |
| UCCUGGAUGUCGAACGUUAGUAUAUAGUUA | < 0.0001 |
| UCCUGGAUGAGCUUGCAUACAUUUUAGUUA | 0.00358 ± 0.0026 |
| UCCUGGAACAGCUUCGAUAGUAUUUACAAA | < 0.0001 |
| UCCUGGAUGUCGAACCAUAGUAAUUUGUUA | < 0.0001 |
| UCCUGGAUGUCGAAGCAUAGUAUUUGUUA | < 0.0001 |
